Screening results deposited in PubChem BioAssay by National Center for Advancing Translational Sciences (NCATS).
Sampled rows, rich in hits. Any-hit rate of the full collection: about 4%.
Glioma ERSR ind: qHTS for Inducers of the Endoplasmic Reticulum Stress Response (ERSR) in Human Glioma: qHTS; U87-MG GRP78 promoter luciferase reporter, 16 h; Potency, µM, without a hit: at the highest dose activation, usual class: activators; 420,000 compounds, 0.02% hits; AID 602332, 2012; further: potency means the concentration at half of the fitted maximal effect; series mostly up to about 76 µM; % of control where 0% means no effect; nearly all actives have a fitted effect of over 35% in size
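Stably transfected U87-MG glioma cells carrying a GRP78-based luciferase sensor; 16 h compound incubation. Luminescence end-point read 10 min after Bright-Glo addition at room temperature.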
D1 potentiator: Potentiators of Human D1 Dopamine Receptor: qHTS; D(1A) dopamine receptor (Homo sapiens), P21728; HEK293 TREx D1 cells, calcium flux, dopamine EC20 potentiation; potentiation, % at 10 µM; 360,000 compounds, 0.036% hits; AID 504651, 2011; in the data active means potentiation above about 30%; further: 0% is about no effect
D1 ag: Allosteric Agonists of the Human D1 Dopamine Receptor: qHTS. HEK293 T-REx D1 cells, calcium flux, agonist mode. 360,000 compounds, 1% hits. D(1A) dopamine receptor (Homo sapiens), P21728. activation, % at 2 µM; in the data active means activation above about 30%; further: 0% is about no effect
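Agonism was scored from calcium flux recorded over 180 s (1 read/s) after pintool compound addition, following a 10-cycle baseline. Cells were inducible force-coupled HEK293 TREx D1, plated overnight at 30 C and loaded with no-wash calcium dye.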
TRHR enhancer-1: qHTS for Small Molecule Agonists and Allosteric Enhancers of Human TRH Receptor: Primary Screen for Enhancers. TRHR cells, fluo-8 calcium fluorescence, EC20 TRH enhancement. enhancement, % at 2 µM. 360,000 compounds, 0.66% hits. AID 493056, 2011; in the data active means enhancement above about 30%; further: 0% is about no effect
Target sequence (P34981 whole entry, looked up): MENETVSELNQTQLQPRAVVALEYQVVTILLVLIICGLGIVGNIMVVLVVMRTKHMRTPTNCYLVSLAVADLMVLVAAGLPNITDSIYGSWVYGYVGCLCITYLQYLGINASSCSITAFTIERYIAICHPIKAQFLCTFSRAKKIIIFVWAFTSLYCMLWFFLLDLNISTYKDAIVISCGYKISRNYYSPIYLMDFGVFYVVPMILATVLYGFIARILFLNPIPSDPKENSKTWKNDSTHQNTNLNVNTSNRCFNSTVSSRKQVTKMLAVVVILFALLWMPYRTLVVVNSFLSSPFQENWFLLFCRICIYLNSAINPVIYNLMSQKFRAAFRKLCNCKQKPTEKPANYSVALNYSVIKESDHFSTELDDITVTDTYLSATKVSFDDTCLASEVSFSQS
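TRHR-expressing cells loaded with fluo-8 calcium dye were read kinetically (ex 480/em 530) during compound addition, then stimulated with an EC20 of TRH (10 nM final). Enhancement of the Gq-mediated intracellular calcium response was scored.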
TRHR agonist-1: qHTS for Small Molecule Agonists and Allosteric Enhancers of Human TRH Receptor: Primary Screen for Agonists; activation, % at 2 µM; 360,000 compounds, 0.18% hits; TRHR cells, calcium flux fluo-8, FDSS agonist mode; in the data active means activation above about 30%; further: 0% is about no effect
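In this calcium-flux screen, cells bearing human TRHR are dye-loaded with fluo-8, baselined for 10 cycles, then exposed to library compounds; positive kinetic calcium responses during the agonist phase mark hits, with TRH as control.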
D1 antag: Antagonist of Human D 1 Dopamine Receptor: qHTS; D(1A) dopamine receptor (Homo sapiens), P21728; activity change, negative = inhibition, % at 10 µM; HEK293 TREx D1 cells, calcium flux, dopamine EC80; active compounds read low; 360,000 compounds, 3.2% hits; AID 504652, 2011; in the data active means activity change below about -30%; further: on the % scale 0 is the no-effect control and ±100 the full control effect
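Tetracycline-induced HEK293 Trex D1 cells, force-coupled to calcium, dye-loaded; compounds added and read 180 s, then EC80 dopamine added and calcium flux tracked kinetically another 180 s.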
TRHR enhancer-2: qHTS for Small Molecule Agonists and Allosteric Enhancers of Human TRH Receptor: Confirmation Screen for Enhancers. activity change, negative = inhibition, % at 46.1 µM. TRH receptor cell assay, enhancer confirmation qHTS. AID 493076, 2011. 970 tested, under 10 active. shares compounds with TRHR enhancer-1;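 further: compound effect scored on response to added TRH at EC20 of 10 nM; 0% is about no effect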
TRHR agonist-2: qHTS for Small Molecule Agonists and Allosteric Enhancers of Human TRH Receptor: Confirmation Screen for Agonists; AID 493078, 2011; Potency, µM (series often up to 46.1 µM), for the others: at the highest dose activation, hits mostly activators; TRHR-expressing cells, agonist activation read-out; shares compounds with TRHR enhancer-1; 970 compounds, 8% hits; further: potency means the concentration at half of the fitted maximal effect; 0% is about no effect; nearly all actives have a fitted effect of over 75% in size
Numbers without * were called inactive; u = inconclusive; x = not tested or not shown. Unless noted, the call rests on the fitted dose curve; in most records, active means well fitted curve in the direction sought with a large enough effect; inconclusive means small, poorly fitted or top-dose-only effect, or another doubt; inactive means no such curve, though single readings can be large; an effect the other way counts as inactive or inconclusive.

SMILES	Glioma ERSR ind	D1 potentiator	D1 ag	TRHR enhancer-1	TRHR agonist-1	D1 antag	TRHR enhancer-2	TRHR agonist-2
CCOC(=O)C1CCCN(c2oc(-c3ccc(OC)cc3)nc2C#N)C1 (stereo not given)	-1%	6	2	-7	-2	3	x	x
O=C(O)c1ccc(CSc2nc(-c3ccccc3)cc(C(F)(F)F)n2)cc1	-2%	-1	1	-2	0	-4	x	x
CCN(CC)c1ccc2cc(C(=O)Nc3cccnc3N3CCOCC3)c(=O)oc2c1	x	5	9	9	4	-4	x	x
CC(=O)Oc1ccc2oc(-c3ccccc3)c(C(N)=O)c2c1	-3%	-7	2	-2	0	-3	x	x
CC(C)=CCC/C(C)=C/CC/C(C)=C/CC/C=C(\C)CC/C=C(\C)CCC=C(C)C	-1%	x	x	x	x	x	x	x
COc1cccc(-n2nc(C(=O)N3CC(C)CC(C)C3)c3ccccc3c2=O)c1 (stereo not given)	0%	8	0	8	0	-17	x	x
C=CCn1c(COc2ccc(F)cc2)nnc1SCC(=O)NC1CCS(=O)(=O)C1 (stereo not given)	-3%	-3	-1	3	0	16	x	x
COc1ccc(OC)c(C(c2c(C)[nH][nH]c2=O)c2c(C)[nH][nH]c2=O)c1	-8%	-9	0	50*	1	-20	-1	1%
CCn1cc(C(=O)N2CCN(c3ccc([N+](=O)[O-])cc3)CC2)c(=O)c2ccc(C)nc21	-2%	-2	2	46*	-1	9	16	1%
COc1ccc(OC)c(/C=C/c2nc3ccccc3[nH]c2=O)c1	-3%	-1	62*	-4	26	-2	5	18µM*
O=C(Nc1ccc([N+](=O)[O-])cc1)c1nc[nH]c1C(=O)NC1CCCCC1	-6%	-5	2	7	43*	-9	4	-1%
COc1ccc(/C=N/n2c(-c3ccccc3)n[nH]c2=S)cc1	-6%	-7	1	49*	0	-1	8	6%
COc1ccc(NC(=O)c2cc(C3CCCCN3C(=O)OCCF)on2)c(C)c1 (stereo not given)	-2%	x	x	x	x	x	x	x
Cc1cccc(OCc2nnc(SC(C)C(=O)O)n2Cc2ccccc2)c1 (stereo not given)	-4%	-8	2	41*	1	-19	12	-1%
NCCSc1c(-c2ccc(F)cc2)[nH]c2ccccc12	-4%	-5	18	45*	4	-4	2	u
CCc1cc(=O)[nH]c(SCc2ccc(C)cc2)n1	3%	-5	2	54*	0	22	-1	-1%
COc1cc(Cl)c(C)cc1N1C(=O)CN(Cc2ccccc2)C1=S	-2%	-9	4	-6	91*	-10	-4	0%
COc1ccccc1CCC(=O)Nc1ccc(C)cc1Cl	8%	-4	0	-1	0	-5	x	x
Cc1ccc(C)c(NC(=O)CN2C(=O)CC(C)S(=O)(=O)c3ccccc32)c1 (stereo not given)	-7%	-9	2	-12	0	-20	x	x
Cn1c(=O)c(N)c2c3c(c(Br)ccc31)C(=O)c1ccccc1-2	-7%	-5	73*	-5	60*	-9	-5	18µM*
CCN(CC)c1ccc(/C=C2\CCC(/C=N/NC(=O)c3ccc(=O)n(C)c3)=C2N2CCOCC2)cc1	3%	7	74*	11	36*	13	9	u
N#CC1=C(N)Oc2cc(O)ccc2C1c1cccnc1 (stereo not given)	-3%	-7	2	7	0	-3	x	x
COc1cc(/C=C2\SC(=S)N(N(C)c3ccccc3)C2=O)ccc1O	-3%	-3	26	-2	36*	1	-11	u
COc1cccc(NC(=O)CN2C(=O)NC(C)(CC(C)C)C2=O)c1 (stereo not given)	-1%	-10	1	52*	0	2	-2	-1%
Cn1c(=O)[nH]c(=O)c2c1nc(NCc1ccccc1)n2Cc1ccc(F)cc1	-2%	-7	1	48*	-1	-10	5	1%
SMILES	Glioma ERSR ind	D1 potentiator	D1 ag	TRHR enhancer-1	TRHR agonist-1	D1 antag	TRHR enhancer-2	TRHR agonist-2
CN(C)S(=O)(=O)c1ccc(C(=O)NCC(=O)N/N=C/c2ccccc2)cc1	-4%	-1	-1	82*	1	14	-3	-1%
O=C(CCNC(=O)c1ccc(Cl)cc1)Nc1ccncc1	1%	-3	-2	-5	0	-9	x	x
Cc1ccc(-n2c(C)n[nH]c2=S)cc1	-2%	0	0	11	0	14	x	x
COc1ccc(/C=C2\Oc3cc(OC(=O)N4CCOCC4)ccc3C2=O)cc1	-2%	-3	3	0	0	-1	x	x
NNC(=O)c1sc2cc(C(F)(F)F)cnc2c1-c1ccccn1	1%	1	1	4	1	3	x	x
C/C(=N/Nc1ccc([N+](=O)[O-])cc1)c1c[nH]c2ccccc12	4%	-8	83*	0	35*	-33*	-4	u
CCCCNC(=O)c1cnc2sc(N3CCCCCC3)nn2c1=O	-2%	-6	0	1	0	8	x	x
Cc1nc2ccc(C(=O)Nc3ccccc3Cl)cc2s1	-2%	-5	-1	51*	-1	-9	3	1%
COc1ccccc1N1CCN(Cc2nc3ccccc3[nH]2)CC1	-2%	7	1	50*	0	-10	5	-1%
Cc1ccc(C)c(S(=O)(=O)C(C#N)c2nc3ccccc3nc2N2CCCC2)c1 (stereo not given)	-4%	-2	34*	-2	27	-8	-6	u
N#Cc1cc(-c2ccccc2)nc(NN)n1	-4%	-3	3	48*	0	-12	-16	-1%
